Assay outcomes as filed in PubChem BioAssay.
CF NFkB block: cystic fibrosis NF-kB activation inhibition; KKLEB NF-kB-GFP reporter, PAF-induced, GFP fluorescence overnight; inhibition, % at 5 µM; 360,000 tested, 0.86% active; AID 588850;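 active = at least 50% inhibition at 5 µM, scaled per plate between neutral and stimulator controls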;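 also: PAF is a Pseudomonas aeruginosa culture filtrate used as stimulus; plate controls were PAF-stimulated DMSO wells for no effect and unstimulated DMSO wells for full effect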
KKLEB cytotox: counter-screen for CF NF-kB inhibitors: cytotoxicity; 360,000 tested, 0.36% active; activity change (cytotoxicity), % at 5 µM; AID 602141; KKLEB CF airway cells viability, ATPlite luminescence, overnight; active compounds read low; cells stimulated with P. aeruginosa culture filtrate;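 active = corrected activity change at or below -50% at 5 µM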
TWEAK Fn14 block: TWEAK-Fn14 signaling inhibition | TWEAK-stimulated Fn14 reporter cells, luciferase luminescence, 8 h | inhibition, % at 10 µM | 360,000 tested, 2% active | AID 1159606; in the data active = inhibition above about 50%
HIF-2a inh: blocks HIF-2a reporter activity | 786-0 RCC cells HIF-2a reporter, luciferase luminescence, overnight | inhibition, % at 18.8 µM | 360,000 tested, 0.72% active | AID 624352;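 active = inhibition of the luminescence signal of 40% or more relative to plate controls, in a single-dose primary screen at 18.75 µM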
Peg3 prom inh-1: Peg3 promoter activity inhibition; HeLa PEG-Prom luciferase reporter, luminescence, overnight; inhibition, % at 20 µM; 360,000 tested, 1.7% active; AID 588405;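 active = inhibition of at least 50% at 20 µM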
TROY signal inh: blocks TROY-dependent signaling in reporter cells; 360,000 tested, 0.98% active; inhibition, % at 10 µM; AID 1347056; Q293 LMP1-TROYcd NF-kB luciferase reporter, 4 h;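 active = compounds whose plate-normalised and pattern-corrected inhibition of the luciferase reporter signal at the single screening dose is 50% or more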
Peg3 prom inh-2: confirmation of Peg3 promoter inhibitors | 1,300 tested, 84% active | HeLa PEG-Prom luciferase reporter, luminescence, overnight | shares compounds with Peg3 prom inh-1 | inhibition, % at 20 µM;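 active = at 20 µM dose, 40% or more inhibition averaged across four replicates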
The depositor's hits bear a star. Only some compounds are listed: those with a hit (about 4% of all), similar ones and a draw of the others.

`O=C(O)CC(CC(=O)NCC(O)c1ccccc1)c1ccccc1` (centres undefined) gave CF NFkB block -5, KKLEB cytotox -5, TWEAK Fn14 block 3, HIF-2a inh 13, Peg3 prom inh-1 5 and TROY signal inh -3.
Screening O=C(Oc1c(CN2CCOCC2)cc(Cl)c2cccnc12)c1ccccc1Cl returned CF NFkB block 23, KKLEB cytotox 12, TWEAK Fn14 block 7, HIF-2a inh 5, Peg3 prom inh-1 50*, TROY signal inh 7 and Peg3 prom inh-2 43*.
For O=c1c2cc(N3CCOCC3)ccc2[nH]c(=S)n1CCCN1CCCC1 the results were CF NFkB block -9, KKLEB cytotox -2, TWEAK Fn14 block -19, HIF-2a inh 16, Peg3 prom inh-1 4 and TROY signal inh -10.
CCCCc1c(-c2ccccc2OC)ncn1C1CCCC1 was read as TWEAK Fn14 block -2, HIF-2a inh -22 and TROY signal inh -1.
COCCNc1nc(Oc2ccc(NC(C)=O)cc2)c2sc(-c3ccccc3)cc2n1 was read as CF NFkB block 17, KKLEB cytotox -13, TWEAK Fn14 block -6, HIF-2a inh -33, Peg3 prom inh-1 -25 and TROY signal inh -26.
For Cc1ccc(CS(=O)(=O)CC(C)(O)c2ccc(Cl)cc2)cc1 (centres undefined) the results were CF NFkB block 4, KKLEB cytotox 0, TWEAK Fn14 block 2, HIF-2a inh 18, Peg3 prom inh-1 9 and TROY signal inh -3.
`COc1cc(/C=C/c2ccc3cccc(O)c3n2)c(Br)cc1O` gave CF NFkB block -6, KKLEB cytotox -10, TWEAK Fn14 block 20, HIF-2a inh -141, Peg3 prom inh-1 98*, TROY signal inh -12 and Peg3 prom inh-2 92*.
`Brc1ccc(N/N=C(/N=Nc2nn[nH]n2)c2ccccc2)cc1` gave CF NFkB block 23, KKLEB cytotox -4, TWEAK Fn14 block 28, HIF-2a inh -57, Peg3 prom inh-1 70*, TROY signal inh -46 and Peg3 prom inh-2 64*.
`Cc1cc(=O)oc2cc(OCC(=O)c3ccc4c(c3)NC(=O)CO4)ccc12` gave CF NFkB block 0, KKLEB cytotox -4, TWEAK Fn14 block -4, HIF-2a inh -2, Peg3 prom inh-1 53*, TROY signal inh 12 and Peg3 prom inh-2 5.
`Cc1cc(CSc2ccccc2)ccc1NC(=O)c1ccc(Br)cc1` gave CF NFkB block -11, KKLEB cytotox 11, TWEAK Fn14 block 5, HIF-2a inh 7, Peg3 prom inh-1 54*, TROY signal inh -9 and Peg3 prom inh-2 23.
COC(=O)C1=C(C)N(Cc2ccccc2)C(=NCCc2c[nH]c3ccccc23)N[C@H]1c1cccc(C(F)(F)F)c1 was read as CF NFkB block 28, KKLEB cytotox -29, TWEAK Fn14 block 12, HIF-2a inh -12, Peg3 prom inh-1 99*, TROY signal inh 5 and Peg3 prom inh-2 98*.
Cn1c(SCC(=O)NC2CC2)nnc1-c1cccs1 was read as CF NFkB block 5, KKLEB cytotox -3, TWEAK Fn14 block -3, HIF-2a inh 13, Peg3 prom inh-1 -2 and TROY signal inh -6.
Screening COCCCNC(=O)c1ccc(Cn2c(=O)c3ccccc3n(Cc3ccccc3C#N)c2=O)cc1 returned CF NFkB block 7, KKLEB cytotox 1, TWEAK Fn14 block 1, HIF-2a inh 13, Peg3 prom inh-1 54*, TROY signal inh 0 and Peg3 prom inh-2 57*.
Screening O=C(NC1CCCCC1)C1CCCN1S(=O)(=O)c1ccc(Cl)cc1 (centres undefined) returned CF NFkB block 2, KKLEB cytotox 16, TWEAK Fn14 block 10, HIF-2a inh 14, Peg3 prom inh-1 7 and TROY signal inh 3.
For COc1cc(OC)cc(-c2c(-c3cccs3)c3cc(-c4ccc(N(C)C)nc4)ccc3n2C)c1 the results were CF NFkB block 17, KKLEB cytotox -10, TWEAK Fn14 block -46, HIF-2a inh 9, Peg3 prom inh-1 52*, TROY signal inh -2 and Peg3 prom inh-2 25.
For O=C(O)c1cccc(Nc2nc3ccccc3nc2NS(=O)(=O)c2ccc(F)cc2)c1 the results were CF NFkB block -2, KKLEB cytotox 12, TWEAK Fn14 block 13, HIF-2a inh 5, Peg3 prom inh-1 3 and TROY signal inh 21.
O=S(=O)(c1ccc(Cl)c(Cl)c1)c1snnc1-c1ccccc1 was read as CF NFkB block 56*, KKLEB cytotox -45, TWEAK Fn14 block 78*, HIF-2a inh 77*, Peg3 prom inh-1 73* and TROY signal inh 52*.
`C=CC[C@H](CC(=O)N[C@H](CO)Cc1ccccc1)C(=O)N[C@@H](COC(=O)[C@H](CC=C)CC(=O)OC(C)(C)C)Cc1c[nH]c2ccccc12` gave CF NFkB block 11, KKLEB cytotox 3, TWEAK Fn14 block 22, HIF-2a inh 0, Peg3 prom inh-1 33 and TROY signal inh 31.
`C=C(C)Cn1c(SCC(=O)N/N=C/c2c(O)ccc3ccccc23)nc2ccccc2c1=O` gave CF NFkB block 12, KKLEB cytotox -18, TWEAK Fn14 block 28, HIF-2a inh 19, Peg3 prom inh-1 61*, TROY signal inh 25 and Peg3 prom inh-2 64*.
Screening CCc1ccc(/C=C2\SC(=S)N(CCCC(=O)Nc3cc(C)on3)C2=O)cc1 returned CF NFkB block -12, KKLEB cytotox 6, TWEAK Fn14 block 70*, HIF-2a inh 77*, Peg3 prom inh-1 72*, TROY signal inh 81* and Peg3 prom inh-2 66*.
CCc1nc2c(OCC(=O)N3CCOCC3)cccn2c1N(C=O)Cc1ccccc1 was read as CF NFkB block -6, KKLEB cytotox 6, TWEAK Fn14 block 11, HIF-2a inh -1, Peg3 prom inh-1 -4 and TROY signal inh -6.
`C[N+](C)(C)CCN1C(=O)c2ccccc2C1=O` gave TWEAK Fn14 block -12, HIF-2a inh 3 and TROY signal inh -12.
CC(C)(C)[C@H]1C=C(C(=O)O)O[C@@H](OCc2ccc(CO)cc2)C1 was read as CF NFkB block 1, KKLEB cytotox -2, TWEAK Fn14 block 3, HIF-2a inh 10, Peg3 prom inh-1 1 and TROY signal inh -12.
`Cc1ccc(C(=O)CSc2nnc(C3CC3)n2C2CC2)s1` gave CF NFkB block 4, KKLEB cytotox 1, TWEAK Fn14 block 0, HIF-2a inh -178, Peg3 prom inh-1 -207 and TROY signal inh -38.
